Measured values from the supplement of paper PMC11732987, “Enantioselective OTUD7B fragment discovery through chemoproteomics screening and high-throughput optimisation” (Communications Chemistry, 2025).

How the values were obtained:
Assay in all cases: log2 ratio of Biotin-Ahx-Ub-VS probe labelling (fragment/DMSO); higher = less target engagement (more negative = stronger competition), active = hit call of the paper (q ≤ 0.05, log2 ratio ≤ -1)
Conditions in all cases: compound concentration: 200 uM; treatment time: 3 h
USP19 = target: T1, USP19 (UniProt O94966)
T1 sequence (whole entry): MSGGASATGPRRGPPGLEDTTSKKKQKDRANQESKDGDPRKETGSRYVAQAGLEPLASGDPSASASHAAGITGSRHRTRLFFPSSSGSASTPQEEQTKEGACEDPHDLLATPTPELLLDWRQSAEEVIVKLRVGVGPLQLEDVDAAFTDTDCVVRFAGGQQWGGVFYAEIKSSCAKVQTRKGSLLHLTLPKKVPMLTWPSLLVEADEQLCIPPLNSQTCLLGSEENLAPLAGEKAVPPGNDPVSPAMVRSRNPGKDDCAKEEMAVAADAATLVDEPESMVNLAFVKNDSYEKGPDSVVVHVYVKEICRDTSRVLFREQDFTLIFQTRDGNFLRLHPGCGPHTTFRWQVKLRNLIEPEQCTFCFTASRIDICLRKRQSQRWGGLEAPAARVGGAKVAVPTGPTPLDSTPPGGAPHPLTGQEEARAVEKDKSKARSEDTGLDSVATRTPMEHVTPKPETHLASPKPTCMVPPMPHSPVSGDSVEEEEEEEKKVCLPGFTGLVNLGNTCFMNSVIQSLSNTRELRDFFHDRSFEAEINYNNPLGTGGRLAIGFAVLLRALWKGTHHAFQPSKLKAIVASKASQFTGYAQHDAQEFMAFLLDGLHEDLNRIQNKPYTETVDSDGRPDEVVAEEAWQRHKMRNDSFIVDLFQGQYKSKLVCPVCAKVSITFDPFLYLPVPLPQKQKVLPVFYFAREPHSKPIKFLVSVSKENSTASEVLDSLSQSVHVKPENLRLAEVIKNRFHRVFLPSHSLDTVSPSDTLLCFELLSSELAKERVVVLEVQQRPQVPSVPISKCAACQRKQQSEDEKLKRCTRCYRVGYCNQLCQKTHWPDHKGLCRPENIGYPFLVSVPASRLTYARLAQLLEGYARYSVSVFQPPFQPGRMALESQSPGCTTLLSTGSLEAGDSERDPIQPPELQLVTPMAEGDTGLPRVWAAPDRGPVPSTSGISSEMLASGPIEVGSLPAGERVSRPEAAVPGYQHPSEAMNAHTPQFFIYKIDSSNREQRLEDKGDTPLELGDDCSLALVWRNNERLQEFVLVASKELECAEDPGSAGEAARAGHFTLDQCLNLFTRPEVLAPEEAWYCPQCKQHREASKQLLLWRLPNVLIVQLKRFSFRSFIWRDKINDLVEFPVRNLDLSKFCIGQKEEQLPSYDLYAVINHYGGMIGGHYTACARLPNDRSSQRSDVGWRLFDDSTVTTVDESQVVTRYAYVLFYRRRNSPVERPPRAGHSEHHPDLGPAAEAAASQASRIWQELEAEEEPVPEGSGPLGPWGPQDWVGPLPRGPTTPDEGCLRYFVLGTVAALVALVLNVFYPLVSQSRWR
How it was run: (§1)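 HEK293T lysate, 495 µg per sample in Tris/CHAPS/IGEPAL buffer with protease inhibitors, was treated in triplicate with fragment at 200 µM or vehicle for 3 h and then with Biotin-Ahx-Ub-VS at 0.5 µM final for 1 h. Labelled DUBs were NeutrAvidin-enriched, digested with LysC and trypsin, and run by diaPASEF LC-MS/MS. Spectronaut label-free quantities were global-median-normalised, and values are average log2 fragment/vehicle ratios by unpaired t-test on proteins with ≥2 unique peptides.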

USP24 = USP24 (UniProt Q9UPU5)
How it was run: as §1

USP25 = target: T2, USP25 (UniProt Q9UHP3)
T2 sequence (whole entry): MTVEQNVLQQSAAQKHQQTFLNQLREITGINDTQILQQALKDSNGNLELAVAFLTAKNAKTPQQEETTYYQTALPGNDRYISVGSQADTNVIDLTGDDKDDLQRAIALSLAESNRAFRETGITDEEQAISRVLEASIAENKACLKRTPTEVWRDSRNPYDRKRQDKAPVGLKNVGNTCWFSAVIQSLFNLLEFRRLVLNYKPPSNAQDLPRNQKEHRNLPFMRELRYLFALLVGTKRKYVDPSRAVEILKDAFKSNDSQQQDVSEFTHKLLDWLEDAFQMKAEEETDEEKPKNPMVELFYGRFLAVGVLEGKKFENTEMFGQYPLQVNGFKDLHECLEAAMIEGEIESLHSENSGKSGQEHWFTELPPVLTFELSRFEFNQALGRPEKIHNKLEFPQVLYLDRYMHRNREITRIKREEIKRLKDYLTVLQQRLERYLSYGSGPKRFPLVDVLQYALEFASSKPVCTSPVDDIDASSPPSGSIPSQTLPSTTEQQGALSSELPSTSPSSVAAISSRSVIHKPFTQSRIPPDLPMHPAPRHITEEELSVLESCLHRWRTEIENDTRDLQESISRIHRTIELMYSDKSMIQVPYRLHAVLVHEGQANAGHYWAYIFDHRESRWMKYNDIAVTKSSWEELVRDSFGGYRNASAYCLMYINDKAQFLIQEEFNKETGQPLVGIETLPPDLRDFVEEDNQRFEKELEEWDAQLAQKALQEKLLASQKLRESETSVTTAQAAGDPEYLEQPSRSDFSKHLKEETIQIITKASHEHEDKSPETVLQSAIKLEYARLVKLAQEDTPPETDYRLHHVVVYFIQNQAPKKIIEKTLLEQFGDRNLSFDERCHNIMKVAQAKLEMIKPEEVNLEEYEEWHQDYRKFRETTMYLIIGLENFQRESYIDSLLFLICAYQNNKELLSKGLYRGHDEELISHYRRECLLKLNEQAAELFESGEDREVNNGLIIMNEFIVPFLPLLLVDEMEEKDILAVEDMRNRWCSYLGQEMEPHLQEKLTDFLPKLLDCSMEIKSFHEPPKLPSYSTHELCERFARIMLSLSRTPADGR
How it was run: as §1

USP28 = target: T3, USP28 (UniProt Q96RU2)
T3 sequence (whole entry): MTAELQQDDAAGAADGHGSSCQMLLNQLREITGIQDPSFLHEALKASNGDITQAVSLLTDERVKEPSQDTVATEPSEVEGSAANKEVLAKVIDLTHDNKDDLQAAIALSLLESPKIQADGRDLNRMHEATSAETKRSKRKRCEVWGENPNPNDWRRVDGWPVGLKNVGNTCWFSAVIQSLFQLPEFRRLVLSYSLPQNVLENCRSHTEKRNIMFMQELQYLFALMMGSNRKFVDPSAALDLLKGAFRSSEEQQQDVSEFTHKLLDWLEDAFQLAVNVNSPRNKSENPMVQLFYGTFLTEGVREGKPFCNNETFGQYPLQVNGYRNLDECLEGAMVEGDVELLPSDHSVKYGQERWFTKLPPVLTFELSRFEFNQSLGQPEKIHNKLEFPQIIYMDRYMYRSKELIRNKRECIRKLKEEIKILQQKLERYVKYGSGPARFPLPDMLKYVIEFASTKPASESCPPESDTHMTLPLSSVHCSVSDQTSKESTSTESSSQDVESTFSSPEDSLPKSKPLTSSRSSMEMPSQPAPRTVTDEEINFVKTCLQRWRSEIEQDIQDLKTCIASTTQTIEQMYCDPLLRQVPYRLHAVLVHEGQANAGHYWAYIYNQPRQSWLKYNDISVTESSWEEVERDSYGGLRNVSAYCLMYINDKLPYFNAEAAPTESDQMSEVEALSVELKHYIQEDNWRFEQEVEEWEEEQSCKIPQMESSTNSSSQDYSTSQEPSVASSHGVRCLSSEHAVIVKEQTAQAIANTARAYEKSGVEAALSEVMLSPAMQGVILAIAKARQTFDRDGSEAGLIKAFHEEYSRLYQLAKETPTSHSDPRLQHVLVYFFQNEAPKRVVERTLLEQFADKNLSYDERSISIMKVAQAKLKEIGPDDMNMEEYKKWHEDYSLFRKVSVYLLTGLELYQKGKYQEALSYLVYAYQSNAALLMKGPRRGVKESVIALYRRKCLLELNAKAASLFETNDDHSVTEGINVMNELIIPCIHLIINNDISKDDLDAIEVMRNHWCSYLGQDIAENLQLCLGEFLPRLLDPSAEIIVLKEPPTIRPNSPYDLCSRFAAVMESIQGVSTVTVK
How it was run: as §1

Measured: log2 ratio of Biotin-Ahx-Ub-VS probe labelling

Chain of USP24 (Q9UPU5 whole entry): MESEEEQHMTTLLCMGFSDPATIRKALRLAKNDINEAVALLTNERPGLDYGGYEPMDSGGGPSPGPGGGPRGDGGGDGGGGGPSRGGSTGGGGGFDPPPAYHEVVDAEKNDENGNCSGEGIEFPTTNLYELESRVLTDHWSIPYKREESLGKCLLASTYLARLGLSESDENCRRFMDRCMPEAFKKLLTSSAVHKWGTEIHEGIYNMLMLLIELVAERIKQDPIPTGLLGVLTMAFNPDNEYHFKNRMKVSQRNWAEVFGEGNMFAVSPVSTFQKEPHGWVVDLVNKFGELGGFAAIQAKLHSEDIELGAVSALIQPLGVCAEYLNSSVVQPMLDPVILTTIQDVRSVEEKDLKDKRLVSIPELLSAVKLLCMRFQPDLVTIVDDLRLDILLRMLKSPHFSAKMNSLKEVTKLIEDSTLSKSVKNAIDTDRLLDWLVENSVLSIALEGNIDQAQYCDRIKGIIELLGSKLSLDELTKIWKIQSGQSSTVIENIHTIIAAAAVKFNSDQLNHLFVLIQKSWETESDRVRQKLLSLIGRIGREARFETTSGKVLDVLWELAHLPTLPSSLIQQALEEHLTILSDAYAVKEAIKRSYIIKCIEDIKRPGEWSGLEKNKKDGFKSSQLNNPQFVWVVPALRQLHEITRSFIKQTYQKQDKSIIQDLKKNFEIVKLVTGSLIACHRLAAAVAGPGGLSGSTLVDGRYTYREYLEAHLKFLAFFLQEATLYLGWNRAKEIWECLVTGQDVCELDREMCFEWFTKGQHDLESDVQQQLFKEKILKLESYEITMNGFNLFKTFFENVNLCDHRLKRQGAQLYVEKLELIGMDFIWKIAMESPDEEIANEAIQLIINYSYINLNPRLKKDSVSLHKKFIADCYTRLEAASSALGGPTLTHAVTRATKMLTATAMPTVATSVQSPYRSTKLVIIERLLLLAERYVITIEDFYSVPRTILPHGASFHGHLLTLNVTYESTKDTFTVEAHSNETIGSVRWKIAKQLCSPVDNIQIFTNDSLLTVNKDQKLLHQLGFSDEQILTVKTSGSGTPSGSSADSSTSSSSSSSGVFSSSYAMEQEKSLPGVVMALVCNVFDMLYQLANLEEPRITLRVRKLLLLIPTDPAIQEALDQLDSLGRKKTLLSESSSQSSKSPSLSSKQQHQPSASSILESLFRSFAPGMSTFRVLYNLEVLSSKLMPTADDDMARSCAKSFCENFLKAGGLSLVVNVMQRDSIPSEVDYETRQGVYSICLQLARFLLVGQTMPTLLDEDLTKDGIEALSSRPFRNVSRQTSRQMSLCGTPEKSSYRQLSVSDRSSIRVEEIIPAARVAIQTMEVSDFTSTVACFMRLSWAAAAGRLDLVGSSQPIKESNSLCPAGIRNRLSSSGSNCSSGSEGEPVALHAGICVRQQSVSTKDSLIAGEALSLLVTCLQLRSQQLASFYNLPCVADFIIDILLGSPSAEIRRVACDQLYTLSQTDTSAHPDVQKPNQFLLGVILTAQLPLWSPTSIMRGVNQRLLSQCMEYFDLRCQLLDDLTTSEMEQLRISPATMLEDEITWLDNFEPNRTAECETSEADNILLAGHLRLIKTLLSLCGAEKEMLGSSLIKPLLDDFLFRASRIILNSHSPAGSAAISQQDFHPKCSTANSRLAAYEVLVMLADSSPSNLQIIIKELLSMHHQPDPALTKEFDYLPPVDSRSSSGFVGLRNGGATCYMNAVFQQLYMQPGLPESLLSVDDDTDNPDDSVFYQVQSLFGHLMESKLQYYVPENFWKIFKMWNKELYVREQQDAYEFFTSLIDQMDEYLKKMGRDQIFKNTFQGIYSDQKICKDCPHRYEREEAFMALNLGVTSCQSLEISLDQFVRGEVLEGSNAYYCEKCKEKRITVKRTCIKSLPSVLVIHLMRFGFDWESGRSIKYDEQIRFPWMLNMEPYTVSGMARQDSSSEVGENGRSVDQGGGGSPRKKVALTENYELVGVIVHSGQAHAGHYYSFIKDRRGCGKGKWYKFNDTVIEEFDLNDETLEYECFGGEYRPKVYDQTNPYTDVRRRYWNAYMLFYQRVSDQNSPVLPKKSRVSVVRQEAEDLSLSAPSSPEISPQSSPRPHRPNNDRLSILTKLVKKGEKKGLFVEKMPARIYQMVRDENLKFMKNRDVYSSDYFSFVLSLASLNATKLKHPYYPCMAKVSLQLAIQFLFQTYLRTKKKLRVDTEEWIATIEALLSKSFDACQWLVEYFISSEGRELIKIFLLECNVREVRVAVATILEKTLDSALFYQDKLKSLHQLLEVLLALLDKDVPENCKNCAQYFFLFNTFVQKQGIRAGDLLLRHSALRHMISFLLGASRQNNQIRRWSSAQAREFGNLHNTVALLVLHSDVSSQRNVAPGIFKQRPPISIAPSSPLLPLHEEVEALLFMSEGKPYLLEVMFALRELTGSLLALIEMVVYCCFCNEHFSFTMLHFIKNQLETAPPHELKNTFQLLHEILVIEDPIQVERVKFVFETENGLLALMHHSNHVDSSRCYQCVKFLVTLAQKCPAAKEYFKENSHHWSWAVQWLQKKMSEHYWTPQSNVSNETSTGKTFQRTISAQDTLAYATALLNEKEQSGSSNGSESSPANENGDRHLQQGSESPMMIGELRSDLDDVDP

Cc1ccc(CC(CO)CNC(=O)CCl)cc1 (centres undefined)
inactive: USP19 -0.487 | USP24 -0.554 | USP25 -0.531 | USP28 -0.597
